Source: PubChem BioAssay
Akt phos inh: blocks phosphorylation of Akt; 360,000 tested, 0.32% active; activity change, % for hits at 50 µM; Neuro2A IGF-stimulated pAkt S473 HTRF, 20 min; active compounds read low; AID 651550; in the data active means activity change below about -80%; inconclusive means mostly about -51% to -80%; further: on the % scale 0 is the no-effect control and ±100 the full control effect
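Neuro2A cells (4,500/well, DMEM with 0.5% FBS) were treated with compound at a single 50 µM final concentration, stimulated with 6 nM IGF for 20 min at 37 °C, and lysed. Phospho-Akt Ser473 was read by HTRF as 665/615 ratio ×10^4.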
FUS yeast rescue: suppressors of FUS proteinopathy in yeast. S. cerevisiae FUS-expressing, growth rescue, OD600, 24 h. 390,000 tested, 0.24% active. Potency, µM (top dose mostly 76.6 µM), hits mostly activators;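 further: potency means the concentration at half of the fitted maximal effect; plate controls were DMSO vehicle for no effect and reference control for full effect; nearly all actives have a fitted effect of over 55% in size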
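Cultures pregrown in 2.5% raffinose medium are shifted to minimal medium containing 2% galactose to express toxic FUS. Compounds are tested at several concentrations. After 24hr at 30C, growth is quantified at 600 nm absorbance.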
Abeta rescue: A-beta toxicity reversal in yeast; yeast expressing A-beta42, growth rescue, OD600, 48 h; response scale: 0% DMSO, 100% iron-clioquinol control; Potency, µM (doses to about 46.1 µM), hits mostly activators; 410,000 tested, 0.063% active; AID 1347071; further: potency means the concentration at half of the fitted maximal effect; nearly all actives have a fitted effect of over 55% in size
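Growth rescue measured by 600 nm absorbance after 48 h yeast culture at 30 C with compound. Values normalized between DMSO and an equimolar ferric chloride plus clioquinol control.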
TDP43 rescue: rescues yeast growth from TDP-43 toxicity; Potency, µM (top dose mostly 46.1 µM), for the others: at the highest dose growth rescue (activation), most hits filed as activators; 410,000 tested, 1.8% active; TDP-43 expressing yeast growth rescue, BacTiter-Glo, 24 h; further: potency means the concentration at half of the fitted maximal effect; % of control where 0% means no effect; nearly all actives have a fitted effect of over 50% in size
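Yeast cells expressing TDP-43 under galactose induction are exposed to compounds for 24 hr at 30 deg C. BacTiter-Glo luminescence measures growth, so protective compounds score as activators.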
aSyn yeast inh: inhibitors of alpha-synuclein toxicity in yeast; Yeast expressing alpha-synuclein, growth rescue, BacTiter-Glo, 24 h; 370,000 tested, 0.14% active; Potency, µM (titrated, usually from 46.1 µM), inactives show at the top dose growth rescue (activation), actives largely listed as activators; further: potency means the concentration at half of the fitted maximal effect; % of control where 0% means no effect; nearly all actives have a fitted effect of over 65% in size
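Screening used galactose-induced yeast with toxic alpha-synuclein levels, exposed to compound for 24 hr at 30 deg C. Cell growth, read with BacTiter-Glo luminescence, gave the measured signal.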
Active calls of the source: *; i = inactive; ? = inconclusive; / = no result given; [ ] = remark or other dose. Only some compounds are listed: those with a hit (about 2.3% of all), similar ones and a draw of the others. Unless noted, the call rests on the fitted dose curve; in most records, active means well fitted curve in the direction sought with a large enough effect; inconclusive means small, poorly fitted or top-dose-only effect, or another doubt; inactive means no such curve, though single readings can be large; an effect the other way counts as inactive or inconclusive.

SMILES	Akt phos inh	FUS yeast rescue	Abeta rescue	TDP43 rescue	aSyn yeast inh
O=S(=O)(c1ccc2c(c1)CCCC2)N1CCN(c2nc(-c3cccs3)nc3ccccc23)CC1	/	/	/	/	1%
Cc1ccc(CSc2ccc3nnc(CCNS(=O)(=O)c4ccc(C)cc4)n3n2)cc1	/	i	i	10%	/
COc1ccccc1NC(=O)c1sc2nc(C)c(C(=O)Nc3ccc(C)cc3C)c(-c3ccccc3Cl)c2c1N	/	i	i	15%	/
O=C(CSCc1ccc(F)cc1)Nc1nc2c(s1)CCCC2	i	i	i	14µM*	12%
CCc1cccc(NC(=O)CN(C)S(=O)(=O)c2ccc3c(c2)n(C)c(=O)c(=O)n3C)c1	/	i	i	29%	/
CC1CCCN(CC(=O)N2c3ccccc3Sc3ccccc32)C1 (centres undefined)	i	i	22µM*	1%	11%
O=C(NC(=S)Nc1ccc(F)c(Cl)c1)C1CC1	i	i	?	3.2µM*	-13%
C1=Cc2ccccc2/C1=C\c1cccc(/C=C2\C=Cc3ccccc32)c1	/	/	/	/	-3%
CCOc1ccc(CNC(=O)C2CCN(S(=O)(=O)c3cn(C)cn3)CC2)cc1	/	i	i	8%	/
CC(=O)CSc1nnc2c3ccccc3nc(C(C)(C)C)n12	i	i	i	14µM*	2%
Cc1ccc2c(CC(=O)NNC(=O)c3ccccc3O)coc2c1	i	35µM*	i	0%	-4%
Cc1ccc(C)c(N2CCN(C(=O)CC3Sc4ccccc4NC3=O)CC2)c1 (centres undefined)	i	?	i	22µM*	?
CC(=O)c1cn(CC(=O)Nc2ccccc2C)c2ccccc12	-111%*	i	i	-12%	7%
O=[N+]([O-])c1ccccc1N/N=C/c1cccc(O)c1O	i	i	i	9%	-13%
CCn1cc(-c2cc(C(F)(F)F)n3nc(C(=O)O)cc3n2)c(C)n1	-112%*	i	i	-3%	-1%
CSc1nc2ccccc2n1Cc1cccc([N+](=O)[O-])c1	i	i	i	1%	6%
Clc1ccc2[nH]c(-c3ccccc3)cc2c1	i	i	?	11µM*	-16%
N#CCSc1nnc2sc3ccccc3n12	i	i	i	17%	-14%
COc1c(S(=O)(=O)N2CCN(C(=O)c3ccco3)CC2)ccc(Cl)c1Cl	i	i	i	13µM*	17%
C/C(=C\C(=S)Nc1ccccc1)Nc1cccc2ccccc12	i	/	i	11µM*	0%
C=CCSc1nnc(-c2sc(-c3ccccc3)nc2C)n1C	/	i	i	16µM*	/
CCOC(=O)c1ccc(C(=O)OCC)nc1	-106%*	i	i	2%	6%
O=C(O)C1CCN(c2c([N+](=O)[O-])cc(C(F)(F)F)cc2[N+](=O)[O-])CC1	i	i	i	20µM*	3%
CC(=O)c1ccc2noc(-c3ccccc3)c2c1	i	i	i	-6%[0.397 µM]	-2%
Cc1ccc(CCNC(=O)c2cn(C)c3ccc(S(=O)(=O)N(C)C4CCCCC4)cc3c2=O)cc1	/	i	i	13%	/
SMILES	Akt phos inh	FUS yeast rescue	Abeta rescue	TDP43 rescue	aSyn yeast inh
CCCCN(C)C(=O)c1cc2cc3ccc(OC)cc3nc2s1	i	i	i	18µM*	-25%
CCc1ccc(S(=O)(=O)Nc2cccc(-c3ccc(OC)nn3)c2)s1	/	?	i	18µM*	/
Cc1nn2c(COc3ccc(NC(=O)c4ccccc4Cl)cc3)nnc2c2ccccc12	i	22µM*	i	-4%	?
Cc1cccc(OCc2nnc(SCC(=O)c3ccccc3)o2)c1	i	i	i	13µM*	12%
Cc1ccc(C(c2c(O)cc(C)n(Cc3ccco3)c2=O)N2CCC(C)CC2)cc1 (centres undefined)	/	i	i	5%	/
COC(=O)c1nn(-c2ccccc2)c(Sc2ccccc2)c1/C=N/O	-107%*	i	i	-3%	-7%
Cc1ccc2c(c1)N(C(=O)CCC(=O)NCCCN(C)Cc1ccccc1)CCO2	i	i	i	4%	-1%
CC1(C(=O)N2CCN(c3ccc([N+](=O)[O-])cc3)CC2)CC1(Cl)Cl (centres undefined)	i	i	i	11µM*	-3%
Cc1cccc(NC(=O)c2ccc(F)c(S(=O)(=O)NCc3ccc4c(c3)OCO4)c2)c1	/	i	i	14%	/
CCOc1ccccc1NC(=O)CN1C(=O)COc2ccc(C)cc21	i	i	i	11µM*	-1%
COc1ccc2nc(SCc3nc(N)nc(Nc4ccccc4)n3)[nH]c2c1	-102%*	i	i	-7%	-11%
CC(=O)N1CCN(C(=O)c2ccc(-n3c(C)ccc3C)cc2)CC1	i	/	i	20%	2%
CC(C)CN=C(NS(=O)(=O)c1ccccc1)C(Cl)(Cl)Cl	i	?	i	11µM*	15%
CCN1/C(=C(\O)c2ccccc2)C(=O)c2ccccc2S1(=O)=O	i	i	i	?	4µM*
COC(=O)c1scc(-c2ccc(C)cc2)c1S(=O)(=O)N1CCN(c2cccc(OC)c2)CC1	/	i	i	?	/
COc1ccc(S(=O)(=O)Oc2ccc(C(=S)N3CCOCC3)cc2OC)cc1	i	i	i	?	5%
Cc1ccc(NC(=O)CCn2nc(C)cc2C)cc1	i	i	i	5%	0%
CCOC(=O)c1cccc(NC(=O)CCCn2c(C)c3cnn(-c4ccccc4)c(=O)c3c2C)c1	/	i	i	5%	/
N/C(=N\OC(=O)c1ccc(Cl)cc1)c1ccccn1	i	i	i	10µM*	-32%
COc1ccc(NC(=O)CCS(=O)(=O)c2ccccc2Cl)cc1S(=O)(=O)Nc1ccc(Cl)cc1	i	32µM*	i	-2%	-3%
O=C(Nc1ccno1)Nc1ccc(Cl)cc1Cl	i	i	i	14µM*	-12%
CCc1ccccc1NC(=O)c1cc2sccc2n1C	i	i	i	13µM*	-1%
O=C(N[C@@H]1C/C=C\C[C@@H](CC(=O)N(CCO)Cc2ccccc2)C(=O)N[C@@H](c2ccccc2)COC1=O)OCC1c2ccccc2-c2ccccc21	i	?	i	12%	4%
COc1ccc(N2CCN(Cc3cccn3-c3nnc(N4CCN(C5CCCCC5)CC4)s3)CC2)cc1	/	i	i	17%	3%
